Consider 16 compounds from PubChem BioAssay (NCI).

The panel holds about 83,000 compounds, 20% with a hit somewhere; the sample as a whole holds those more often.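 The test compound was applied at a single concentration to cells in 96-well plates for 48 hours, and percent growth was recorded.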 A number with no mark means an inactive call. The source made the active and inactive calls. Rule for the calls: active = growth percent below 10; inactive = the rest.

Among the test systems are T-47D breast; BT-549 breast; MDA-MB-435 melanoma; SW-620 colon; MCF7 breast; HCT-116 colon; HCC-2998 colon; KM12 colon.
Holding throughout (assay): NCI-60 one-dose screen, 48 h (100 = growth as untreated, 0 = no growth, -100 = all killed)
Common to all, as to conditions: 10 µM unless noted

For `COc1ccc(-c2coc3c(CO)c(O)ccc3c2=O)cc1`, the growth is 61.8% in the experiment on T-47D breast; 14.2% in the experiment with BT-549 breast; 60.2% with MDA-MB-435 melanoma; 83.5% in the experiment with SW-620 colon; 40.8% with MCF7 breast; 19.3% with HCT-116 colon. Also, the growth in the experiment on HCC-2998 colon is 29.6%; in the experiment with KM12 colon, 60.4%.
For the compound `CC(=O)Cc1cccnc1`, the growth in the experiment on T-47D breast is 96.2%; with BT-549 breast it was 92.4%; in the experiment with MDA-MB-435 melanoma it was 110%; with SW-620 colon it was 97.1%; in the experiment with MCF7 breast, 101%; in the experiment on HCT-116 colon it was 81.6%. For the same compound, the growth is 108% in the experiment on HCC-2998 colon and 105% in the experiment on KM12 colon.
Take `CCN(CC)CCNc1ccc([N+](=O)[O-])c2sc3cc(Cl)ccc3c(=O)c12`: the growth in the experiment on T-47D breast is 103%; in the experiment with BT-549 breast, 89.9%; in the experiment on MDA-MB-435 melanoma, 72.8%; in the experiment on SW-620 colon it was 40.2%; in the experiment on MCF7 breast it was 24.6%; in the experiment on HCT-116 colon, 11.8%. For the same compound, the growth in the experiment on HCC-2998 colon is 47.3%; in the experiment on KM12 colon, 66.6%.
Consider `O=C(O)c1ccc(-n2cc(/C=N/Nc3ccc(F)cc3)c(-c3cccc(C(F)(F)F)c3)n2)cc1`, for which the growth in the experiment on T-47D breast was 73.2%; with BT-549 breast, 95.4%; in the experiment on MDA-MB-435 melanoma, 57.8%; with SW-620 colon, 63.3%; in the experiment with MCF7 breast, 46.4%; with HCT-116 colon, 66.3%. Besides, the values for the growth in the experiment on HCC-2998 colon and in the experiment on KM12 colon were 55.2% and 52.8%, respectively.
For the compound `CC1=C2C(=C[C@@](C)(CO)[C@@H]2OC(=O)N(C)CCN(C)C(=O)OC(C)(C)C)C(=O)[C@](C)(O)C12CC2`, the growth is 45.2% in the experiment on T-47D breast; 56.8% with BT-549 breast; 72.6% with MDA-MB-435 melanoma; 71.3% with SW-620 colon; 34.8% in the experiment on MCF7 breast; 15.9% in the experiment on HCT-116 colon. Also, the growth with HCC-2998 colon is 75.8%; in the experiment with KM12 colon, 74%.
In the case of `O=C(CSc1nnc(-c2ccccc2)o1)Nc1ccc(C(=O)/C=C/c2ccccc2)cc1`, the growth is 79.4% with T-47D breast; 74.5% in the experiment with BT-549 breast; 55.5% with MDA-MB-435 melanoma; 39.4% with SW-620 colon; 7.77% (active) in the experiment on MCF7 breast; -2.15% (active) in the experiment with HCT-116 colon. Besides, the growth is 46.5% with HCC-2998 colon and 30.2% with KM12 colon.
As for `CC(Cl)(CCl)CS(=O)(=O)c1ccc(Cl)cc1` (stereo not drawn), the growth is 113% in the experiment with T-47D breast; 105% in the experiment on BT-549 breast; 108% with MDA-MB-435 melanoma; 103% in the experiment on SW-620 colon; 99.8% in the experiment on MCF7 breast; 103% with HCT-116 colon. Besides, the growth with HCC-2998 colon is 104%; with KM12 colon, 108%.
`COc1ccc2c(c1)nnc1c3cccnc3[nH]c21`: the growth in the experiment on T-47D breast was 6.14% (active); with BT-549 breast, 4.75% (active); in the experiment on MDA-MB-435 melanoma it was 13.8%; with SW-620 colon it was -12.5% (active); in the experiment with MCF7 breast, -43.5% (active); in the experiment with HCT-116 colon, -74% (active). Besides, the results for the growth with HCC-2998 colon and in the experiment on KM12 colon were 40.6% and 30%, respectively.
Turning to `Nc1nc(-c2cc3c(cc2Cl)NC(=O)/C3=C/c2ccccc2)cs1`, the growth with T-47D breast is 7.52% (active); with BT-549 breast, 55.7%; with MDA-MB-435 melanoma, 24.4%; with SW-620 colon, 40.4%; with MCF7 breast, 7.09% (active); with HCT-116 colon, 14.5%. Besides, the growth is 58% with HCC-2998 colon and 45.5% with KM12 colon.
`CS(=O)(=O)Nc1cccc(-c2ccc3ncnc(Nc4cncc(Cl)c4)c3c2)c1`: the growth in the experiment on T-47D breast is -21.9% (active); with BT-549 breast it was 34.8%; with MDA-MB-435 melanoma, 49.9%; in the experiment on SW-620 colon, 33.2%; in the experiment with MCF7 breast it was 15.6%; with HCT-116 colon, 30.4%. The growth with HCC-2998 colon was 39.2%; in the experiment on KM12 colon, 32.7%.
For `COc1ccc(-c2cnc(-c3ccc(F)cc3)[nH]2)cc1`, the growth is 86.9% in the experiment with T-47D breast; 314% in the experiment with BT-549 breast; -6.97% (active) with MDA-MB-435 melanoma; 18.6% in the experiment with SW-620 colon; 26.3% with MCF7 breast; -68.8% (active) in the experiment on HCT-116 colon. Besides, the growth is -10% (active) with HCC-2998 colon and 30.6% in the experiment on KM12 colon.
For `O=C(Nc1ccc(-n2ccc3c(NC(=O)c4ccccc4)ncnc32)cc1)c1cccc(C(F)(F)F)c1`, the growth in the experiment on T-47D breast is 57.8%; with BT-549 breast it was 51.9%; in the experiment with MDA-MB-435 melanoma, 38.3%; in the experiment on SW-620 colon, 29.1%; with MCF7 breast, 36.4%; with HCT-116 colon, 22.3%. Besides, the growth in the experiment with HCC-2998 colon was 59.8%; in the experiment with KM12 colon, 30%.
For the compound `COc1ccc(C(=O)Cn2cnc3c(Nc4cc(C(=O)Nc5ccc(N6CCN(CCO)CC6)cc5)ccc4C)ncnc32)cc1`, the growth with T-47D breast is 91.6%; in the experiment on BT-549 breast, 94.9%; in the experiment with MDA-MB-435 melanoma it was 105%; in the experiment on SW-620 colon, 105%; in the experiment on MCF7 breast, 87.1%; with HCT-116 colon it was 97.3%. Further, the growth in the experiment with HCC-2998 colon is 97.4%; with KM12 colon, 99.4%.
For the compound `CCCCCCCCCCCCCCCCCCNCc1ccc(Cl)cc1`, the growth was 9.34% (active) in the experiment with T-47D breast; 38.5% in the experiment with BT-549 breast; -80.3% (active) in the experiment with MDA-MB-435 melanoma; -75.8% (active) with SW-620 colon; -71.2% (active) in the experiment on MCF7 breast; -74.5% (active) with HCT-116 colon. The growth in the experiment with HCC-2998 colon is -82.8% (active); with KM12 colon, -77.2% (active).
On to `CCCCCCCCCCCCCCCC(=O)NS(=O)(=O)OC[C@H]1O[C@@H](n2cnc3c(N)ncnc32)[C@H](O)[C@@H]1O`, for which the growth in the experiment on T-47D breast is -16.9% (active); in the experiment on BT-549 breast, -65.2% (active); in the experiment on MDA-MB-435 melanoma, -74.5% (active); with SW-620 colon, -39.2% (active); with MCF7 breast it was 5.8% (active); with HCT-116 colon, -25.8% (active). Besides, the growth in the experiment on HCC-2998 colon is -85.9% (active); with KM12 colon, -39.2% (active).
As to `O=c1cc(Cl)[nH]c(=O)[nH]1`, the growth in the experiment with T-47D breast is 95.1%; in the experiment on BT-549 breast, 103%; in the experiment with MDA-MB-435 melanoma it was 111%; in the experiment on SW-620 colon, 106%; in the experiment with MCF7 breast, 92.5%; in the experiment with HCT-116 colon it was 101%. Moreover, the results for the growth in the experiment with HCC-2998 colon and in the experiment on KM12 colon were 93.5% and 105%, respectively.
